We go through 40 compounds from PubChem BioAssay (EPA / NIEHS).

Calls of active or inactive are those of the source. Rule for the calls: active = hit-call score of the fitted dose curve at least 0.9, where 1 is the maximum; inactive = score below 0.9. Peptide text beside a SMILES is read from it.

This test can be described thus: ATG_RORE_CIS: Attagene CIS-FACTORIAL HepG2 Assay for human RAR-related Orphan Receptor Element (RORE) (AID 2282959). As to conditions: HepG2 Attagene cis-factorial RORE reporter, mRNA; actives raise or lower the signal. The method, then: ATG_CIS is a cell-based, multiplexed-readout assay that uses HepG2, a human liver cell line, with measurements taken at 24 hours after chemical dosing in a 24-well plate.ATG_RORE_CIS is one of 52 assay component(s) measured or calculated from the ATG_CIS assay. It is designed to make measurements of mRNA induction, a form of inducible reporter, as detected with fluorescence intensity signals by Reverse transcription polymerase chain reaction (RT-PCR) and Capillary electrophoresis technology.Data from the assay component ATG_RORE_CIS was analyzed into 1 assay endpoint. This assay endpoint, ATG_RORE_CIS, was analyzed with bidirectional fitting relative to DMSO as the negative control and baseline of activity. Using a type of inducible reporter, measures of mRNA for gain or loss-of-signal activity can be used to understand the reporter gene at the transcription factor-level as they relate to the gene RORA and RORB and RORC. Furthermore, this assay endpoint can be referred to as a primary readout, because this assay has produced multiple assay endpoints where this one serves a reporter gene function. To generalize the intended target to other relatable targets, this assay endpoint is annotated to the nuclear receptor intended target family, where the subfamily is orphan.
Human liver HepG2 cells are transiently transfected with multiple reporter transcription units (MRTUs) in 6-well plates using FuGene 6 reagent (Roche; 3 ml FuGene/1 mg DNA). The MRTU constructs are regulated by a cis-regulating element (promoter). […] A major difference between the CIS and TRANS system is that in CIS activities of endogenous TFs are measured, whereas the TRANS assay evaluates changes in activities of exogenous, chimeric NR-Gal4 proteins. […] At the end of 24 hour incubation, total RNA was isolated using TriZol reagent (Invitrogen). The isolated RNA is then reverse-transcribed using oligo(dT) primer and Mo-MLV reverse transcriptase (Invitrogen) with DNAse I (Ambion) treatment for 30 min. The one-tenth of the produced cDNA was amplified by PCR using Taq DNA polymerase (Invitrogen) and two reporter sequence-specific primers. The PCR products were fluorescently labeled by primer extension with 6-arboxyfluorescein (6-FAM) 5'-labeled reporter sequence-specific primer (2 min at 95 C, 20 s at 68 C and 10 min at 72 C) and these products were digested with 5U of HpaI (New England Biolabs) for 2h at 37 C. The fragments were purified using Qiaquick PCR columns (Qiagen), analyzed on an ABI 3130xL genetic analyzer (Applied Biosystems) with peak positions identified by using a set of X-rhodamine (ROX)-labeled MapMarker1000 molecular weight standards (BioVentures). The raw capillary electrophoresis data was processed using Attagraph software (Attagene).
On to `O=C(C=Cc1ccccc1)OCCc1ccccc1`, for which the call was inactive.

Turning to `CC(=O)OC/C=C(/C)CCC=C(C)C`, the compound was classed as inactive.

For the compound `O=C(O)C(F)(F)C(F)(F)C(F)(F)C(F)(F)C(=O)O`, the result was inactive.

Take `CN(C)Cc1cc(CN(C)C)c(O)c(CN(C)C)c1`: the call was inactive.

Turning to `O=C1CCCCCCCCCCCN1`, the outcome was inactive.

As for `O=C(Oc1ccccc1)c1ccccc1O`, the call was inactive.

In the case of `CCN1CN(CC)CN(CC)C1`, the result was inactive.

`CC(Cl)COP(=O)(OCC(C)Cl)OCC(C)Cl` (stereo not given): the compound was classed as inactive.

On to `OCCCc1ccccc1`, for which the call was inactive.

`Nc1nc(N)nc(-c2ccccc2)n1`: the outcome was inactive.

On to `CC(C)=CCl`, for which the result was inactive.

Take `CCCCOCCOCCOC(C)=O`: the compound was called inactive.

In the case of `O=C(Cl)c1c(Cl)c(Cl)c(C(=O)Cl)c(Cl)c1Cl`, the compound was classed as inactive.

As to `CC(C)c1cccc(C(C)C)c1N`, the call was inactive.

In the case of `O=C(O)CCC(=O)O`, the outcome was inactive.

Regarding `CC12CCC(CC1)C(C)(C)O2`, the outcome was inactive.

On to `O=C(O)C1CCC(C(=O)O)CC1` (stereo not given), for which the outcome was inactive.

Take `CC(C)=CCCC(C)=CC#N`: the result was inactive.

As to `CC(=O)OCC=C(C)C`, the call was inactive.

Take `CCCCCCOC(=O)CCCCC(=O)OCCCCCC`: the call was inactive.

As to `c1ccc2sc(SSN3CCOCC3)nc2c1`, the call was inactive.

As to `C=Cc1ccc(OC(C)=O)cc1`, the compound was classed as inactive.

For the compound `C=C(C)C(=O)OCCCCCCCCCCCC`, the result was inactive.

Consider `O=C(Cl)c1ccc(C(=O)Cl)cc1`, for which the compound was classed as inactive.

In the case of `COC(=O)[C@H](Cc1ccccc1)NC(=O)[C@@H](N)CC(=O)O` (H-Asp-Phe-OMe), the call was inactive.

For `C=CC(C)(CCC=C(C)C)OC(=O)C=Cc1ccccc1` (stereo not given), the outcome was inactive.

Consider `CCCCCCCCCC(C)=O`, for which the compound was classed as inactive.

As to `CCCCCCCCCCCCCCCCCCOS(=O)(=O)O`, the result was inactive.

Take `Oc1ccc(-c2ccccc2)c(Cl)c1`: the AC50 (commonly the concentration at which the activity in the assay is half-maximal) was 33.4 µM (active).

Regarding `CCc1cccc(C)c1N`, the call was inactive.

Regarding `CCCCCOC(=O)CCCCC`, the call was inactive.

Regarding `Oc1c(Cl)cc(Cl)c(Cl)c1Cl`, the AC50 was 43.4 µM (active).

Regarding `CC=CC(=O)OCC(C)C`, the compound was called inactive.

For the compound `NC(=O)Nc1ccccc1`, the compound was called inactive.

Turning to `CC(=O)C(C)C`, the compound was called inactive.

In the case of `CC1=NN(c2ccc(S(=O)(=O)O)cc2)C(=O)C1N=Nc1ccccc1` (stereo not given), the outcome was inactive.

As to `CCOC(=O)C1=NN(c2ccc(Cl)cc2Cl)C(C)(C(=O)OCC)C1` (stereo not given), the result was inactive.

In the case of `CC(C)CCCCCOC(=O)CS`, the outcome was inactive.

Regarding `CCCCCCCOC(=O)c1ccc(O)cc1`, the outcome was inactive.

With `CCCC1CCCC(=O)O1` (stereo not given), the compound was called inactive.
